Results published in PubChem BioAssay AID1347420 (Sanford-Burnham Center for Chemical Genomics, 2020).
The whole screen tested about 1,300 compounds, of which about 980 (75%) were called active. About 4% were inconclusive and are not listed. This is one part of the list.

Target: Sulfhydryl oxidase 1 (Homo sapiens) (UniProt O00391)
Assay: QSOX1 enzyme inhibitors, primary screen, biochemical, HyperBlu H2O2 luminescence, HTS (AID 1347420); note: values above 100% were filed as inconclusive
Conditions: recombinant QSOX1, HyperBlu H2O2 luminescence; at 12.5 µM; hits give high values; active = any value above zero

Sequence of Sulfhydryl oxidase 1 (Homo sapiens) (O00391 whole entry, looked up): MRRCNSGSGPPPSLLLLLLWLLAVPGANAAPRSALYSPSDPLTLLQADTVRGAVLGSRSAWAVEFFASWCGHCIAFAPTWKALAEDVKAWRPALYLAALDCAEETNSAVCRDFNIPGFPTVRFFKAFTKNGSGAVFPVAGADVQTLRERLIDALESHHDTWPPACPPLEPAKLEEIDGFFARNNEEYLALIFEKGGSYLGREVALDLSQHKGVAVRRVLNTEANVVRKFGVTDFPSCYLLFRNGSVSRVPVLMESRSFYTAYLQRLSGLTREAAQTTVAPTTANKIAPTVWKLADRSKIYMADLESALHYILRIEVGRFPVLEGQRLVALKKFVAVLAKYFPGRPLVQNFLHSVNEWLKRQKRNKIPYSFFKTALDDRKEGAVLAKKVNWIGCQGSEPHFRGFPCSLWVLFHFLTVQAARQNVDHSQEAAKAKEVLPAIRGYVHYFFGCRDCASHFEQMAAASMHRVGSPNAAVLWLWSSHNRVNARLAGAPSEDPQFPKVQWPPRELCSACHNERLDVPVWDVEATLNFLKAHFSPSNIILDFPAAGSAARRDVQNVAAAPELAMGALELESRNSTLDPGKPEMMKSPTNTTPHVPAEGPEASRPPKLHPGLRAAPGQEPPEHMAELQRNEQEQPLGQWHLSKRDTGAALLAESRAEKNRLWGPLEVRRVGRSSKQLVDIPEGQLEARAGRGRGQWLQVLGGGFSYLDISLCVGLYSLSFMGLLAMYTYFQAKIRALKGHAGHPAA

inhibition, inactive:
CN[C@H](CC(C)C)C(=O)N[C@H]1C(=O)N[C@@H](CC(N)=O)C(=O)N[C@H]2C(=O)N[C@H]3C(=O)N[C@H](C(=O)N[C@H](C(=O)O)c4cc(O)cc(O)c4-c4cc3ccc4O)[C@H](O)c3ccc(c(Cl)c3)Oc3cc2cc(c3O[C@@H]2O[C@H](CO)[C@@H](O)[C@H](O)[C@H]2O[C@H]2C[C@](C)(N)[C@H](O)[C@H](C)O2)Oc2ccc(cc2Cl)[C@H]1O -8.2%
CCNc1nc2c(ncn2[C@H]2C[C@H](O)[C@@H](CO)O2)c(=O)[nH]1 -2.5%
N=C(N)c1ccc(N)cc1 -0.4%
Cc1cnc(C(=O)NCCc2ccc(S(=O)(=O)NC(=O)NC3CCCCC3)cc2)cn1 -6.9%
CC[N+](CC)(CC)CC -0.4%

inhibition, active:
C[C@]12C=CC(=O)C=C1CC[C@@H]1C2=CC[C@]2(C)[C@@H](C(=O)CN3CCN(c4cc(N5CCCC5)nc(N5CCCC5)n4)CC3)CC[C@@H]12 21.5%
O=C1NC(=O)/C(=C/c2ccc3nccnc3c2)S1 5.7%
O=c1c2ccccc2nc2n1CCc1c-2[nH]c2ccccc12 5.7%
NS(=O)(=O)c1cc2c(cc1Cl)NC=NS2(=O)=O 4.3%
O=C1c2c(O)cc(O)cc2OC(c2ccc(O)c(O)c2)C1O (configuration not stated) 65.2%
C1CCC(N=C(NC23CC4CC(CC(C4)C2)C3)N2CCOCC2)CC1 8.2%
CC1=C(C)C(=O)C(CCCCC#CCCCC#CCO)=C(C)C1=O 32.9%
CN1CCc2cc(O)c(O)cc2C(c2ccccc2)C1 (configuration not stated) 67.4%
COc1ccc(C(=O)NCc2cccnc2)cc1C(=O)NCc1cccnc1 1.3%
CN1CCN(C2=Nc3cc(Cl)ccc3Nc3ccccc32)CC1 78.4%
CN(C)CCCN1c2ccccc2Sc2ccc(C(F)(F)F)cc21 83.7%
N#CC(C#N)=C(N)/C(C#N)=C/c1ccc(O)cc1 85.4%
CN1C2CCC1CC(OC(=O)C(O)c1ccccc1)C2 (configuration not stated) 6.4%
CCCC[C@@]1(C2CCCC2)Cc2cc(OCC(=O)O)c(Cl)c(Cl)c2C1=O 25.1%
C/C(=C\c1ccc(C(=O)O)cc1)c1ccc2c(c1)C(C)(C)CCC2(C)C 5.8%
O=C1N=C([O-])CN1/N=C/C1=C[C+]=C(c2ccc([N+](=O)[O-])cc2)O1 53%
CCCC(=O)NCCc1c2n(c3ccc(OC)cc13)CCCc1ccccc1-2 50.8%
CCc1ccc(/C=C2/SC(=S)NC2=O)cc1 69.4%
C=CCN1CCc2c(cc(O)c(O)c2Cl)C(c2ccccc2)C1 (configuration not stated) 84.4%
c1ccc2c(c1)CCC[C@H]2Nc1nc2ccccc2[nH]1 61.9%
O=C(O)COCCN1CCN(C(c2ccccc2)c2ccc(Cl)cc2)CC1 (configuration not stated) 6.6%
CN(C)CC[C@@H](c1ccc(Cl)cc1)c1ccccn1 3.5%
[Li+] 6.5%
CCC1(C)CC(=O)NC1=O (configuration not stated) 13.4%
N[C@@H](CC(=O)O)C(=O)O 20.6%
O=C(O)CCCC[C@@H]1CCSS1 0.1%
COCCOC(=O)C1=C(C)NC(C)=C(C(=O)OC(C)C)C1c1cccc([N+](=O)[O-])c1 (configuration not stated) 16.8%
CC1=C(/C=C/C(C)=C/C=C/C(C)=C/C(=O)Nc2ccc(O)cc2)C(C)(C)CCC1 29.7%
NC1CCN(O)C1=O (configuration not stated) 30%
O=c1oc(Cl)c(Cl)c2ccccc12 15%
CN1CCN(CCCN2c3ccccc3Sc3ccc(C(F)(F)F)cc32)CC1 97%
Cn1cnc([N+](=O)[O-])c1Sc1ncnc2nc[nH]c12 19.5%
